Our source for the growth values is PubChem BioAssay (NCI).

This is part of a sample that, as a whole, favours compounds with a hit. Of some 83,000 tested, about 20% had one in any assay.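 Single-concentration screen, 48 h exposure, 96-well plates. Endpoint: percent growth. Below 10 = active.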 Values without a mark were called inactive. Activity calls are given as the source filed them.

Holding throughout (assay): NCI-60 one-dose screen, 48 h (100 = growth as untreated, 0 = no growth, -100 = all killed)
Holding throughout (conditions): 10 µM unless noted

Assay [1] relates to T-47D breast.
Assay [2] concerns BT-549 breast.
Assay [3] concerns MDA-MB-435 melanoma.
The subject of assay [4] is SW-620 colon.
Assay [5] relates to MCF7 breast.
Assay [6] relates to HCT-116 colon.
Assay [7] relates to HCC-2998 colon.
The subject of assay [8] is KM12 colon.

On to `O=C(/C=C/c1ccc(Cl)cc1)c1cccc(OCCCOc2cccc(C(=O)/C=C/c3ccc(Cl)cc3)c2)c1`, for which the growth in assay [1] was 78%; in assay [2], 105%; in assay [3] it was 101%; in assay [4], 98.6%; in assay [5], 21.1%; in assay [6] it was 26%. The growth in assay [7] is 104%; in assay [8] it was 103%.

For the compound `Cc1ccc2c(=O)cc(C(=O)Nc3sc4c(c3C(=O)NCc3cccnc3)CCCC4)oc2c1C`, the growth in assay [1] was 94%; in assay [2], 107%; in assay [3] it was 101%; in assay [4], 101%; in assay [5], 96.8%; in assay [6], 109%. Besides, the growth in assay [7] is 106%; in assay [8] it was 97.1%.

Take `COC(=O)c1c2c(c(C)[n+]([O-])c1C)C(=O)C(NCc1cccc(Cl)c1)=CC2=O`: the growth in assay [1] is 6% (active); in assay [2], 49.3%; in assay [3], -68.5% (active); in assay [4], 7.1% (active); in assay [5], -36% (active); in assay [6], 1.18% (active). The growth in assay [7] is 15.3%; in assay [8] it was 17.7%.

On to `Cc1ccc(-c2nc(N3CCNCC3)c3oc(-c4ccc(C)cc4)nc3n2)cc1`, for which the growth in assay [1] is 37.3%; in assay [2] it was 83.4%; in assay [3], -77.1% (active); in assay [4], -69.3% (active); in assay [5], -73.1% (active); in assay [6], -39.4% (active). Moreover, the growth in assay [7] is 65.5%; in assay [8], -81.9% (active).

As to `CCN1CCN(C(=O)[C@]23CC[C@@H](C)[C@H](C)[C@@H]2C2=CC[C@@H]4[C@@]5(C)C/C(=C/c6cccnc6)C(=O)C(C)(C)[C@@H]5CC[C@@]4(C)[C@]2(C)CC3)CC1`, the growth in assay [1] was 22%; in assay [2], 41.2%; in assay [3] it was 24%; in assay [4] it was 13.3%; in assay [5], 8.54% (active); in assay [6], 10.3%. In addition, the figures for the growth in assay [7] and in assay [8] were 19.6% and 18.2%, respectively.

As for `CNC(=O)c1cc(Oc2ccc3c(c2)sc2nc(-c4ccc(OC)cc4)cn23)ccn1`, the growth in assay [1] was 46.4%; in assay [2] it was 52.4%; in assay [3], 5.17% (active); in assay [4], 77.7%; in assay [5] it was 12.9%; in assay [6] it was 16%. For the same compound, the growth is 17.4% in assay [7] and 58.9% in assay [8].

Consider `CN(Cc1cc(Br)cc(Br)c1O)Cc1cc(Br)cc(Br)c1O`, for which the growth in assay [1] is 42.6%; in assay [2], 57.8%; in assay [3], 52.6%; in assay [4], 24.5%; in assay [5], 17.7%; in assay [6], 7.44% (active). Further, the growth was 38.7% in assay [7] and 42.5% in assay [8].

For `C/C=C(\C)C(=O)N[C@H]1C(O)C[C@]2(C)C3CC[C@@]4(C)C(CC[C@@H]4C(C)N(C)C)C3CCC2C1O` (stereo partly drawn), the growth in assay [1] was 37.6%; in assay [2] it was 88.9%; in assay [3] it was -22.2% (active); in assay [4], 12.9%; in assay [5], 28.6%; in assay [6], 3.85% (active). In addition, the growth is 59.7% in assay [7] and 28.7% in assay [8].

In the case of `Oc1c(CN2CCC(N3CCCCC3)CC2)cc(Cc2cc(CN3CCC(N4CCCCC4)CC3)c(O)c3ncccc23)c2cccnc12`, the growth in assay [1] is 7.31% (active); in assay [2] it was 27%; in assay [3], -13.1% (active); in assay [4] it was 29.1%; in assay [5] it was 6.62% (active); in assay [6], 13%. In addition, the values for the growth in assay [7] and in assay [8] were 32.9% and 21.7%, respectively.

For `Nc1nc(N)c(N=Nc2ccccc2)c(-c2ccccc2)n1`, the growth in assay [1] was 10.2%; in assay [2], 47%; in assay [3], 73.1%; in assay [4], 86.3%; in assay [5] it was 19.4%; in assay [6] it was 69.7%. The growth in assay [7] was 76.4%; in assay [8], 33.4%.

Regarding `COc1cc(OC)c2sc(-c3ccc(-n4cncc4-c4cc(OC)c(OC)c(OC)c4)cc3)nc2c1`, the growth in assay [1] is 32.4%; in assay [2] it was 45.1%; in assay [3], 35.2%; in assay [4], 56.6%; in assay [5] it was 49.8%; in assay [6] it was 48.6%. The growth was 95.3% in assay [7] and 52.4% in assay [8].

Regarding `COc1ccc2nc(Cl)c(/C=C3\CC(c4ccccc4)=NN(c4ccccc4)C3=O)cc2c1`, the growth in assay [1] was 73.1%; in assay [2] it was 43.3%; in assay [3] it was 90.3%; in assay [4], 88.7%; in assay [5], 82%; in assay [6], 54.1%. For the same compound, the growth in assay [7] is 85%; in assay [8] it was 90.3%.

Turning to `CCOc1c(OC)cc2c(c1O)C(=O)N[C@@H]1[C@@H](O)[C@@H](O)[C@H](O)C[C@@H]21`, the growth in assay [1] was 92.8%; in assay [2], 99.6%; in assay [3] it was 108%; in assay [4] it was 107%; in assay [5], 92.1%; in assay [6], 104%. Besides, the growth is 102% in assay [7] and 104% in assay [8].

As to `O=C(CN1CCN(c2cc3c(cc2F)c(=O)c(C(=O)O)cn3C2CC2)CC1)N/N=C/c1ccco1`, the growth in assay [1] was 86.8%; in assay [2], 95.2%; in assay [3] it was 102%; in assay [4], 99.6%; in assay [5], 87.1%; in assay [6], 97.1%. Also, the growth in assay [7] was 107%; in assay [8], 102%.

In the case of `CCN(CC)Cc1cc(Nc2ccnc3cc(Cl)ccc23)ccc1O`, the growth is 100% in assay [1]; 95.5% in assay [2]; 97.8% in assay [3]; 88.4% in assay [4]; 86.9% in assay [5]; 79.7% in assay [6]. Besides, the growth in assay [7] was 93.2%; in assay [8] it was 87.7%.

For `COc1ccc(C(=O)Cn2c(C(=O)c3ccc(Cl)cc3)nc3ccccc32)cc1`, the growth in assay [1] was 73.8%; in assay [2] it was 88.8%; in assay [3] it was -8.55% (active); in assay [4] it was 32.7%; in assay [5], 20.4%; in assay [6] it was 26.9%. For the same compound, the results for the growth in assay [7] and in assay [8] were 72.7% and 38.2%, respectively.

Consider `O=c1ccc(=O)n(-c2nc(-c3ccc([N+](=O)[O-])cc3)cs2)[nH]1`, for which the growth in assay [1] is 98.5%; in assay [2], 98.5%; in assay [3], 99.1%; in assay [4] it was 101%; in assay [5] it was 90.1%; in assay [6] it was 95.2%. Further, the growth is 106% in assay [7] and 99.6% in assay [8].

On to `Nc1ncnc2c1N=C(c1ccc3c(c1)OCO3)CC(c1cccc(Nc3ccnc4cc(C(F)(F)F)ccc34)c1)N2` (stereo not drawn), for which the growth in assay [1] was 87.5%; in assay [2] it was 112%; in assay [3], 92.6%; in assay [4], 69.1%; in assay [5], 36.6%; in assay [6], 70.3%. The growth was 90.6% in assay [7] and 50.1% in assay [8].

Take `NC(=O)c1cccc([C@@H]2O[C@H](CO)[C@@H](O)[C@H]2O)c1`: the growth in assay [1] is 85.7%; in assay [2] it was 90.9%; in assay [3], 106%; in assay [4], 24%; in assay [5] it was 61.8%; in assay [6], 72.7%. For the same compound, the growth is 93.9% in assay [7] and 34.7% in assay [8].

As for `CCN1CCN(c2cc(C)nc(N(CCNc3ccnc4cc(Cl)ccc34)Cc3ccc4c(c3)OCO4)n2)CC1`, the growth was -62.1% (active) in assay [1]; 36.4% in assay [2]; -66.3% (active) in assay [3]; 0.855% (active) in assay [4]; -37.3% (active) in assay [5]; -23.2% (active) in assay [6]. Further, the growth is -46% (active) in assay [7] and 5.74% (active) in assay [8].

For `O=C(NNc1cnccn1)c1nc2cc(F)ccc2n2cccc12`, the growth is 20% in assay [1]; 32% in assay [2]; 24.5% in assay [3]; 19.6% in assay [4]; 5.93% (active) in assay [5]; 5.5% (active) in assay [6]. The growth was 35.7% in assay [7] and 18.5% in assay [8].

Consider `O=c1nc(-c2ccccc2)c2cc(-c3ccc(C(F)(F)F)nc3)ccc2[nH]1`, for which the growth in assay [1] is 95.3%; in assay [2] it was 99.3%; in assay [3], 104%; in assay [4] it was 101%; in assay [5], 86.8%; in assay [6] it was 92.4%. Further, the growth in assay [7] is 105%; in assay [8], 91.1%.

`COc1ccc(/C=C/C(c2cc(OC)c(OC)c(OC)c2)n2ccnc2)cc1O` (stereo not drawn): the growth was 40.6% in assay [1]; 44.3% in assay [2]; -25.6% (active) in assay [3]; 17.4% in assay [4]; 17.9% in assay [5]; 16.7% in assay [6]. In addition, the values for the growth in assay [7] and in assay [8] were 77% and 29%, respectively.

On to `N=c1c(S(=O)(=O)c2ccccc2)cc2c(=O)n3ccccc3nc2n1CC1CCCO1` (stereo not drawn), for which the growth in assay [1] is 104%; in assay [2], 101%; in assay [3], 109%; in assay [4] it was 96.1%; in assay [5], 106%; in assay [6] it was 105%. For the same compound, the figures for the growth in assay [7] and in assay [8] were 105% and 108%, respectively.

Regarding `CC(=O)Oc1ccc(OC(C)=O)c2ccccc12`, the growth in assay [1] is -49.6% (active); in assay [2], 96.8%; in assay [3], 95.8%; in assay [4], 109%; in assay [5], 57.3%; in assay [6] it was 51.6%. Also, the growth is 103% in assay [7] and 100% in assay [8].

With `CCN(CC)CCN1C(=O)c2c(c(C)c3c(oc4ccc(O)cc43)c2C)C1=O`, the growth in assay [1] was 0.129% (active); in assay [2] it was 105%; in assay [3] it was 76.9%; in assay [4] it was 2.51% (active); in assay [5], 4.29% (active); in assay [6], -62.6% (active). The growth is 23.5% in assay [7] and 32.3% in assay [8].

In the case of `COc1ccc(-c2n[nH]c(=O)c3nc(NC(=S)Nc4ccc(Oc5ccccc5)cc4)sc23)cc1`, the growth is 81.9% in assay [1]; 108% in assay [2]; 97.3% in assay [3]; 96.8% in assay [4]; 96.8% in assay [5]; 91.1% in assay [6]. Also, the growth in assay [7] is 105%; in assay [8], 93.8%.

As for `O=C1c2ccccc2C(=O)c2c1cc1c(c2[N+](=O)[O-])OCO1`, the growth in assay [1] is 4.66% (active); in assay [2], 15.8%; in assay [3], 56.3%; in assay [4], 7.14% (active); in assay [5] it was 3.53% (active); in assay [6], 1.94% (active). Besides, the growth is -46.4% (active) in assay [7] and 0.869% (active) in assay [8].

In the case of `Cc1ccc(-c2csc(NC(=O)c3ccccc3CN3C(=O)c4ccccc4C3=O)n2)cc1`, the growth in assay [1] is 97.1%; in assay [2] it was 91.4%; in assay [3] it was 95.3%; in assay [4], 100%; in assay [5], 94.3%; in assay [6] it was 95.4%. The growth is 98% in assay [7] and 100% in assay [8].

On to `COC(=O)c1ccc(NC(=O)Nc2ccc(C(=O)OC)cc2)cc1`, for which the growth was 89% in assay [1]; 99% in assay [2]; 109% in assay [3]; 112% in assay [4]; 96.1% in assay [5]; 95.3% in assay [6]. Moreover, the growth in assay [7] is 108%; in assay [8], 113%.

Take `CC(C)(C)n1cc(-c2ccnc(NCCCNS(=O)(=O)c3cccc4ccccc34)c2)c(-c2cccc(F)c2)n1`: the growth in assay [1] is 34%; in assay [2], 65.4%; in assay [3], 90.4%; in assay [4], 92.4%; in assay [5] it was 52.9%; in assay [6], 53.5%. Also, the results for the growth in assay [7] and in assay [8] were 82.8% and 76.6%, respectively.
